According to PubChem BioAssay (Tox21):
Inconclusive results are not listed. Unmarked numbers belong to inactive results. Activity calls are given as the source filed them. Calls follow the shape of the full dose curve.
% is scaled to controls: 0 for no effect and ±100 for the full control effect.

These compounds were tested against Vitamin D3 receptor (Homo sapiens) (UniProt P11473) (assay: qHTS assay to identify small molecule agonists of the vitamin D receptor (VDR) signaling pathway (AID 743222)). Conditions: HEK293T VDR-UAS-bla, beta-lactamase FRET ratio, 16 h; series mostly up to 63.5 µM.
Sequence of Vitamin D3 receptor (Homo sapiens) (P11473 whole entry, looked up): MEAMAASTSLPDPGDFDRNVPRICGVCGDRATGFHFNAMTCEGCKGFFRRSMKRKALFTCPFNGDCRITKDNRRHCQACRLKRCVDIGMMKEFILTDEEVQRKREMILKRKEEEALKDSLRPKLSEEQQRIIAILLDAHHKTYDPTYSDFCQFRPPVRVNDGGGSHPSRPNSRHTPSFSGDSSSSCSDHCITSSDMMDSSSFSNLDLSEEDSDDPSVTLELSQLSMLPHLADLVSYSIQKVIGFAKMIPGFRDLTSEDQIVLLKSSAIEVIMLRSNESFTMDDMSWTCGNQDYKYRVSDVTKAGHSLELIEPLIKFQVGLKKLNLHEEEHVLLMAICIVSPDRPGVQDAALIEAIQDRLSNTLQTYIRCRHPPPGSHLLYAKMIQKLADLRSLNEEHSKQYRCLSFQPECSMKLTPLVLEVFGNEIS
Text: National Center for Advancing Translational Sciences [NCATS]
NIH Chemical Genomics Center [NCGC]
U.S. Environmental Protection Agency [EPA]
National Institutes of Environmental Health Sciences [NIEHS]
National Toxicology Program [NTP]
U.S. Food and Drug Administration [FDA]
The vitamin D receptor (VDR), a member of nuclear hormone receptor superfamily, plays a critical role in calcium homeostasis and bone metabolism. It is also involved in cell differentiation and growth, and thrombogenicity.
Tox21 Assay Protocol Summary:
VDR-bla cells were dispensed at 2,000 cells/6 uL/well into black wall/clear-bottom 1536-well plates using a Multidrop Combi (Thermo Fisher Scientific, Waltham, MA) dispenser. After the assay plates were incubated at a 37C and 5% CO2 for 4 h, 23 nL of compounds dissolved in DMSO, positive controls or DMSO only was transferred to the assay plate by a Pintool station (Kalypsys, San Diego, CA). The plates were incubated at 37C and 5% CO2 for 16 h. After 1 uL of LiveBLAzerTM B/G FRET substrate was added using a Bioraptr Flying Reagent Dispenser (FRD) workstation (Beckman Coulter, Indianapolis, IN, USA), the plates were incubated at room temperature for 2 h, and fluorescence intensity was measured by an Envision plate reader (PerkinElmer, Shelton, CT).
With `CCN(CC)CCN` the outcome was “inactive”.
In the case of `C=CCCCCCCCCC(=O)OCCCC`, the outcome is reported as “inactive”.
In the case of `C=CCOC(=O)CCCCCC`, the outcome is reported as “inactive”.
`Cc1ncc([N+](=O)[O-])n1CC(C)O` (stereo not given) was tested, and the outcome was “inactive”.
`OCC1CCC(CO)CC1` (stereo not given) was tested, and the outcome was “inactive”.
For `O=C(CCCCC(=O)Nc1c(I)cc(I)c(C(=O)O)c1I)Nc1c(I)cc(I)c(C(=O)O)c1I`, the outcome was “inactive”.
In the case of `CN(C)CCN(C)CCO`, the outcome is reported as “inactive”.
In the case of `CC(O)COC(C)(C)C` (stereo not given), the outcome is reported as “inactive”.
In the case of `CCC(C(=O)OCCN1CCOC(c2ccccc2)C1C)c1ccccc1` (stereo not given), the outcome is reported as “inactive”.
For `C=C(C)[C@@H]1CC=C(C)C(=O)C1`, the outcome was “inactive”.
With `COC(=O)c1cccc(Cl)c1` the outcome was “inactive”.
In the case of `NCC1(Cc2noc(=O)[nH]2)CCCCC1`, the outcome is reported as “inactive”.
With `COc1c2occc2c(OC)c2c(=O)cc(C)oc12` the outcome was “inactive”.
For `O=[N+]([O-])c1c(Cl)cc(Cl)cc1Cl`, the outcome was “inactive”.
In the case of `CC(C)=CCC[C@@](C)(O)[C@H]1CC=C(C)CC1`, the outcome is reported as “inactive”.
In the case of `Cc1ccc(C(=O)O)cc1[N+](=O)[O-]`, the outcome is reported as “inactive”.
In the case of `CC/C=C\CCOC(=O)c1ccccc1O`, the outcome is reported as “inactive”.
For `CC(=O)O[Si](C)(OC(C)=O)OC(C)=O`, the outcome was “inactive”.
For `CC1(C)Cc2cccc(N)c2O1`, the outcome was “inactive”.
With `O=C(O)CONC(=O)c1ccccc1` the outcome was “inactive”.
For `CC1(C)CC(OC(=O)CCCCCCCCC(=O)OC2CC(C)(C)NC(C)(C)C2)CC(C)(C)N1`, the outcome was “inactive”.
In the case of `OC[C@@H](O)C(O)[C@@H](O)CO` (stereo not given in full), the outcome is reported as “inactive”.
`CC(C)(CO)C(O)C(=O)NCCCO` (stereo not given) was tested, and the outcome was “inactive”.
With `COC(=O)c1cc(Cl)cc(Cl)c1` the outcome was “inactive”.
In the case of `CC1=C(C(=O)O)N2C(=O)[C@@H](NC(=O)[C@H](N)c3ccccc3)[C@H]2SC1`, the outcome is reported as “inactive”.
For `CCCCCCCCCOC(=O)CCCCC(=O)OCCCCCCC`, the outcome was “inactive”.
In the case of `CCCSSCCC`, the outcome is reported as “inactive”.
Compound `N[C@@H](Cc1ccc(O)cc1)C(=O)O` has an activation of 10.9% [at 13.4 µM].
In the case of `C[C@]12CCC(=O)C=C1CC[C@H]1[C@@H]3CC[C@](O)(C(=O)CO)[C@@]3(C)C[C@H](O)[C@@]12F`, the outcome is reported as “inactive”.
In the case of `CC(O)CC(C)O` (stereo not given), the outcome is reported as “inactive”.
In the case of `O=C(O)CSCC(=O)NC1CCSC1=O` (stereo not given), the outcome is reported as “inactive”.
For `O=C(O)c1cc2ccccc2nc1C(=O)O`, the outcome was “inactive”.
For `CC(C)(C)NC[C@H](O)COc1cccc2c1CCCC2=O`, the outcome was “inactive”.
With `CC(=O)C(C)O` (stereo not given) the outcome was “inactive”.
In the case of `Cc1ccc(N)cc1S(=O)(=O)O`, the outcome is reported as “inactive”.
In the case of `CCCCCc1cccc(=O)o1`, the outcome is reported as “inactive”.
`O=S(=O)(O)c1ccc2c(N=Nc3ccc(S(=O)(=O)O)c4ccccc34)c(O)c(S(=O)(=O)O)cc2c1` gave an activation of -5.96% [at 6.01 µM].
`CC1(C)[C@H]2CC[C@](C)(C2)[C@H]1O` was tested, and the outcome was “inactive”.
For `COc1cc(/C=C/C(N)=O)cc(OC)c1OC`, the outcome was “inactive”.
With `NCc1ccc(S(N)(=O)=O)cc1` the outcome was “inactive”.
